CYP2C19 activ – cytochrome P450 2C19 (human) activation; P33261; recombinant CYP2C19, luciferin-H EGE luminescence; stronger effect = higher value; 0 = fully inhibited enzyme, 1 = untreated enzyme; activation factor at 5 µM; 96,000 tested, under 10 active;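 active = activation factor of at least 2 at 5 µM in the primary screen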
Target sequence (P33261 whole entry, looked up): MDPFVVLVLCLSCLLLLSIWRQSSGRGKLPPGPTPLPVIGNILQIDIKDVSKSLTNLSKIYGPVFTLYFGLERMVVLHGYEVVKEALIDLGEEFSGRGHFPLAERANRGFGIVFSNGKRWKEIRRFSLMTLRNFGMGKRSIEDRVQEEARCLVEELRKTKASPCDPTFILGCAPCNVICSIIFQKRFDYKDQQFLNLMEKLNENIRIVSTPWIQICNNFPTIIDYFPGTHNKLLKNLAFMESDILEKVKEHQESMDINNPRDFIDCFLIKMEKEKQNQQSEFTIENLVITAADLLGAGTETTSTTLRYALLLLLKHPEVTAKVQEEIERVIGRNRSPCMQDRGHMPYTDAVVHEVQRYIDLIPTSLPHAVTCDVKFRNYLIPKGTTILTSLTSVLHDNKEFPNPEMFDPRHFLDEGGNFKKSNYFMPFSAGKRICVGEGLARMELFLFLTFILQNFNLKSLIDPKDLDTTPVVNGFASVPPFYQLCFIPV
sEH inh – inhibitors of human soluble epoxide hydrolase | P34913 | AID 707 | recombinant human sEH enzymatic activity assay | 0.34% of 91,000 active | inhibition, % at 2 µM; in the data active = inhibition above about 80%
CYP2C9 inh – inhibitors of human CYP2C9; P11712; CYP2C9 Supersomes, luciferin-H conversion, luminescence; inhibition, % at 5 µM; 20% of 96,000 active; AID 777;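 active = blocking of liver enzyme CYP2C9 beyond about 50% at 5 µM, limit read from the data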
CYP2C9 act – increases human cytochrome P450 2C9 activity; P11712; recombinant CYP2C9, luciferin-H conversion, luminescence; stronger effect = higher value; factor 1 = untreated enzyme, 0 = blocked; activation factor at 5 µM; 1.4% of 96,000 active; AID 1024;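 active = activation factor of 2 or more for CYP2C9 at a 5 µM dose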
CYP2C19 inhib – human CYP2C19 inhibition; P33261; CYP2C19 Supersomes, luciferin-H EGE luminescence, 30 min; inhibition, % at 5 µM; 21% of 96,000 active;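 active = CYP2C19 inhibition above a set limit at 5 µM in the primary screen, cut at about 50% in these data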
sEH activator – activators of human soluble epoxide hydrolase. activation, % at 2 µM. purified human sEH enzymatic activity, activator screen. 0.04% of 91,000 active; in the data active = activation above about 37%
A number is an active result. Compounds with a hit are over-represented: about 27% of the library has one in this group of screens.

How did NC(=O)C1CCN(C(=O)CSc2ccccn2)CC1 do in these assays?
CYP2C19 activ: inactive; sEH inh: inactive; CYP2C9 inh: inactive; CYP2C9 act: inactive; CYP2C19 inhib: inactive; sEH activator: inactive

Results for CCOc1ccc(Nc2oc(-c3cccs3)nc2C#N)cc1 ?
CYP2C19 activ: inactive; sEH inh: inactive; CYP2C9 inh: inactive; CYP2C9 act: inactive; CYP2C19 inhib: inactive; sEH activator: inactive

How did CC(C)(C)n1nnnc1CN1CCN(C(c2ccccc2)c2ccccc2)CC1 do in these assays?
sEH inh: inactive; sEH activator: inactive

How did CC(=O)NC(=O)c1nnn(Cc2ccccc2)c1NC(C)=O do in these assays?
CYP2C19 activ: inactive; sEH inh: inactive; CYP2C9 inh: inactive; CYP2C9 act: inactive; CYP2C19 inhib: inactive; sEH activator: inactive

How did Cc1cc(C)n(-c2ccc(C(=O)N3CCc4ccccc43)cc2)n1 do in these assays?
CYP2C19 activ: inactive; sEH inh: inactive; CYP2C9 inh: inactive; CYP2C9 act: 2; CYP2C19 inhib: inactive; sEH activator: inactive

What do the screens show for `CCOC(=O)Cc1csc(NC(=O)CSc2nc(N)c3c(C)c(C)sc3n2)n1`?
CYP2C19 activ: inactive; sEH inh: inactive; CYP2C9 inh: 58.7; CYP2C9 act: inactive; CYP2C19 inhib: inactive; sEH activator: inactive

How did CC(C)(C)SCCNS(=O)(=O)c1ccccc1 do in these assays?
CYP2C19 activ: inactive; sEH inh: inactive; CYP2C9 inh: inactive; CYP2C9 act: inactive; CYP2C19 inhib: inactive; sEH activator: inactive

Results for COc1ccc(-c2cc(C(=O)N3CCN(c4ccccc4)CC3)c3ccccc3n2)cc1OC ?
CYP2C19 activ: inactive; sEH inh: inactive; CYP2C9 inh: 93; CYP2C9 act: inactive; CYP2C19 inhib: 89; sEH activator: inactive

What do the screens show for `COc1ccc(-c2cc(C(=O)NCc3cccnc3)no2)cc1`?
CYP2C19 activ: inactive; sEH inh: inactive; CYP2C9 inh: 57.5; CYP2C9 act: inactive; CYP2C19 inhib: inactive; sEH activator: inactive

How did Cc1ccc(NS(=O)(=O)c2ccc(NC(=O)c3ccc(Br)o3)cc2)c(C)c1 do in these assays?
CYP2C19 activ: inactive; sEH inh: inactive; CYP2C9 inh: 67; CYP2C9 act: inactive; CYP2C19 inhib: inactive; sEH activator: inactive

How did O=C(NC1CCCC1)c1ccc(CS(=O)(=O)c2ccc(Br)cc2)o1 do in these assays?
CYP2C19 activ: inactive; sEH inh: inactive; CYP2C9 inh: 86.2; CYP2C9 act: inactive; CYP2C19 inhib: inactive; sEH activator: inactive

How did COc1cc2[nH]c(=O)n(CCCCCC(=O)NCCc3c[nH]c4ccccc34)c(=O)c2cc1OC do in these assays?
CYP2C19 activ: inactive; sEH inh: inactive; CYP2C9 inh: 67; CYP2C9 act: inactive; CYP2C19 inhib: 64; sEH activator: inactive

What do the screens show for `COc1ccc(NC(=O)CSc2nnc(Cc3cccs3)n2-c2ccc(C)cc2)cc1`?
CYP2C19 activ: inactive; sEH inh: inactive; CYP2C9 inh: 51.2; CYP2C9 act: inactive; CYP2C19 inhib: 72.7; sEH activator: inactive

How did Cc1nc2ncnn2c(C)c1CCC(=O)N1CCOCC1 do in these assays?
CYP2C19 activ: inactive; sEH inh: inactive; CYP2C9 inh: inactive; CYP2C9 act: inactive; CYP2C19 inhib: inactive; sEH activator: inactive

What do the screens show for `O=S(=O)(Nc1cccnc1)c1ccc2c(c1)OCCO2`?
CYP2C19 activ: inactive; sEH inh: inactive; CYP2C9 inh: inactive; CYP2C9 act: inactive; CYP2C19 inhib: 58; sEH activator: inactive

What do the screens show for `CC1=NN(C(=O)c2ccc(Br)cc2)C(O)(C(F)(F)OC(F)(F)F)C1` (stereo unspecified)?
CYP2C19 activ: inactive; sEH inh: inactive; CYP2C9 inh: inactive; CYP2C9 act: inactive; CYP2C19 inhib: 53.2; sEH activator: inactive

Results for O=C(NNC(=S)Nc1ccccc1)c1cccc(Br)c1 ?
CYP2C19 activ: inactive; sEH inh: inactive; CYP2C9 inh: 62; CYP2C9 act: inactive; CYP2C19 inhib: 66; sEH activator: inactive

Results for CCNC(=S)N/N=C/c1cccs1 ?
CYP2C19 activ: inactive; sEH inh: inactive; CYP2C9 inh: inactive; CYP2C9 act: inactive; CYP2C19 inhib: inactive; sEH activator: inactive

How did COC(=O)c1ccccc1NC(=O)Cn1c(CCC(=O)O)ccc1-c1cccs1 do in these assays?
CYP2C19 activ: inactive; sEH inh: inactive; CYP2C9 inh: inactive; CYP2C9 act: inactive; CYP2C19 inhib: 53.3; sEH activator: inactive

Results for O=C(NCc1ccccc1)c1ccc2c(c1)C(=O)N(Cc1ccncc1)C2=O ?
CYP2C19 activ: inactive; sEH inh: inactive; CYP2C9 inh: 89.6; CYP2C9 act: inactive; CYP2C19 inhib: 70.6; sEH activator: inactive

Results for COC(=O)C1=C(C)NC(C)=C(C(=O)OC)C1c1ccc2ccccc2n1 ?
CYP2C19 activ: inactive; sEH inh: inactive; CYP2C9 inh: 50; CYP2C9 act: inactive; CYP2C19 inhib: 77; sEH activator: inactive

Results for Cc1ccc(C(=O)COC(=O)c2cc(Cl)nc3ccccc23)cc1 ?
CYP2C19 activ: inactive; sEH inh: inactive; CYP2C9 inh: inactive; CYP2C9 act: inactive; CYP2C19 inhib: 65.0; sEH activator: inactive

What do the screens show for `COc1cc2c(=O)n(CC3CCCO3)c(=O)n(CC(=O)Nc3cccc(Cl)c3)c2cc1OC` (stereo unspecified)?
CYP2C19 activ: inactive; sEH inh: inactive; CYP2C9 inh: 85; CYP2C9 act: inactive; CYP2C19 inhib: 63; sEH activator: inactive

What do the screens show for `O=C(Cc1cccs1)Nc1ccc(-c2nnc(-c3ccccc3)o2)cc1`?
sEH inh: inactive; sEH activator: inactive

How did N#Cc1c(N)sc2c1CCN(CCc1ccccc1)C2 do in these assays?
sEH inh: inactive; sEH activator: inactive

How did CCOC(=O)CSc1nc(C)c(C(C)=O)cc1C#N do in these assays?
CYP2C19 activ: inactive; sEH inh: inactive; CYP2C9 inh: inactive; CYP2C9 act: inactive; CYP2C19 inhib: inactive; sEH activator: inactive

How did Cc1ccccc1Cn1c2ccccc2c2cnn(CC(=O)N3CCN(c4ccccc4)CC3)c(=O)c21 do in these assays?
CYP2C19 activ: inactive; CYP2C9 inh: inactive; CYP2C9 act: inactive; CYP2C19 inhib: 62

What do the screens show for `O=C(O)CCn1[nH]c(=O)c2ccccc2c1=O`?
CYP2C19 activ: inactive; sEH inh: inactive; CYP2C9 inh: inactive; CYP2C9 act: inactive; CYP2C19 inhib: inactive; sEH activator: inactive

Results for CCOC(=O)N1CCN(C2=NC3(CCCCC3)C(C#N)C(=O)N2)CC1 (stereo unspecified) ?
CYP2C19 activ: inactive; sEH inh: inactive; CYP2C9 inh: inactive; CYP2C9 act: inactive; CYP2C19 inhib: inactive; sEH activator: inactive

How did Cc1cc(C)n(-c2ccc(C(=O)Nc3ccccc3N3CCOCC3)cc2)n1 do in these assays?
CYP2C19 activ: inactive; sEH inh: inactive; CYP2C9 inh: inactive; CYP2C9 act: inactive; CYP2C19 inhib: inactive; sEH activator: inactive

How did CC1Cc2ccccc2N1S(=O)(=O)c1cnc[nH]1 (stereo unspecified) do in these assays?
CYP2C19 activ: inactive; CYP2C9 inh: 98.0; CYP2C9 act: inactive; CYP2C19 inhib: 91.6

Results for CCN1CCCC1CNC(=O)Cn1cccc1C(=O)c1ccccc1C (stereo unspecified) ?
CYP2C19 activ: inactive; sEH inh: inactive; CYP2C9 inh: inactive; CYP2C9 act: inactive; CYP2C19 inhib: inactive; sEH activator: inactive
